Compound activity from PubChem BioAssay.
hcGAS lum: blocks human cGAS activity; Q8N884; recombinant h-cGAS, ATP depletion, Kinase-Glo luminescence; inhibition, % at 12.5 µM; 290,000 tested, 0.081% active;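 further: 0% = vehicle reaction and 100% = reaction without DNA for no activity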
Target sequence (Q8N884 whole entry, looked up): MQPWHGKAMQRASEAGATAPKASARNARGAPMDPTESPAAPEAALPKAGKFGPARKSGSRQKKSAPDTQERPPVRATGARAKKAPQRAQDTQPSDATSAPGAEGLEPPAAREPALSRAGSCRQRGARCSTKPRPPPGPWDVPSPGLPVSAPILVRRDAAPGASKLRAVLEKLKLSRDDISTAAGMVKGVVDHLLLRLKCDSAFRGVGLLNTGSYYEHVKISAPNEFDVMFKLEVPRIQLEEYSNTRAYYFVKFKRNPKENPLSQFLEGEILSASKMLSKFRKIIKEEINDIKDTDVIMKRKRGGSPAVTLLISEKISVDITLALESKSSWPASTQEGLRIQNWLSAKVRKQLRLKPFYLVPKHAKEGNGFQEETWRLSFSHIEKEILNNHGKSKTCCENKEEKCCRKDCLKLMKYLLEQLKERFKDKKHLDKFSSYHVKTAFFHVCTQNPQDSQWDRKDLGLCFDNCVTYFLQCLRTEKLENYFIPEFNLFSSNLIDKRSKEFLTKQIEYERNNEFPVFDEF
mcGAS inh: inhibitors of mouse cGAS; recombinant cGAS, Kinase-Glo ATP depletion luminescence; inhibition, % at 12.5 µM; 160,000 tested, 0.15% active; AID 1259399;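 further: 0% = negative control wells and 100% = reference inhibitor with no enzyme activity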
NPYLR7 ag: mosquito NPYLR7 agonism; AID 1259423; activation, % at 10 µM; 270,000 tested, 0.15% active; HEK293T NPYLR7/Galpha15, GCaMP6s calcium fluorescence; in the data active means activation above about 40%;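 further: 0% = vehicle and 100% = reference agonist at the receptor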
The depositor's hits bear a star; . = not tested or not shown; ! = repeats disagree. Shown are actives, neighbours in structure and some others; about 0.3% of the full set was active somewhere. Unless noted, no stated cut-off is given here; in the data, active means inhibition above about 40%; inactive means the rest.

SMILES	hcGAS lum	mcGAS inh	NPYLR7 ag
CC1CCc2c(C(=O)NC(C)C)csc2C1 (centres undefined)	-6.8	-3.9	6.4
COc1ccc(C(=O)N(Cc2cc(NC(=O)C3CC3)ccc2N(C)C)CC2CC2)cc1	2.5	-5.4	5.0
Cc1cc(=O)n2[nH]c(C)c(-c3ccc(F)cc3)c2n1	-1.3	.	-0.2
O=C(Nc1nnc(SCc2cc(F)cc(F)c2)s1)C1CC1	1.7	2.1	-3.0
CCN(CC)CCCC(C)NC(=O)c1cc(-c2ccccc2Cl)nn1-c1ccc(OC)cc1 (centres undefined)	-2.6	-4.5	14.1
Cn1ccc(NC(=O)COc2ccc(Cl)cc2C2CCCCC2)n1	8.3	.	2.3
COc1cccc2c1C(=O)c1c(O)c3c(c(O)c1C2=O)C[C@@](O)(C(C)=O)C[C@@H]3OC1CC(N)C(O)C(C)O1 (some centres undefined)	61.4*	.	-2.8
Cc1ccc(/C=C2\SC(=S)N(C(C(=O)O)C(C)C)C2=O)cc1 (centres undefined)	-1.1	7.1	-5.6
Cc1ccc(CNC(=O)NC(c2ccc3c(c2)OCCCO3)C(C)C)cc1F (centres undefined)	-12.8	-9.4	46.9*
Cc1cccc(S(=O)(=O)N2CCN(C(=O)C3CC4C=CC3C4)CC2)c1 (centres undefined)	-0.7	.	-6.2
N#CC(=Cc1c(F)c(F)c(F)c(F)c1F)c1ccccn1	-0.6	-3.9	99.4*
N#CC(=Cc1ccccc1I)c1ccccn1	-4.4	-3.8	-0.7
CCCCC(CC)CCC(CC(C)C)OS(=O)(=O)O (centres undefined)	41.7*	.	-5.0
CCn1c(=O)c2c(nc(/C=C/c3ccc(OC)c(OC)c3)n2C)n(CC)c1=O	-7.0	-10.1	84.5*
CC1CCC2=C(C1)SC1NC(c3ccccc3)NC(=O)C21 (centres undefined)	-8.2	.	1.8
COc1cc([N+](=O)[O-])ccc1NC(=O)CCl	0.7	69.6*	-4.3
Cc1c(Cc2ccccc2)c(=O)n2c([nH]c3ccccc32)c1C#N	-2.3	.	4.3
O=C(O)CSc1ccc2c3c(cccc13)C(=O)c1ccccc1-2	75.7*	65.7*	93.6*
Cn1ccnc1SCC(=O)c1cc(I)c(O)c(I)c1	8.0	76.4*	-0.9
O=C1C(=Cc2ccco2)Sc2ccccc21	-5.3	.	7.7
COc1cc(=O)n(-c2ccc(F)cc2)nc1C(=O)N1CCN(C)CC1	-4.4	-0.5	-4.3
CCOC(=O)c1[nH]c2c([N+](=O)[O-])cc(OCC)cc2c1CCN1C(=O)c2ccccc2C1=O	-1.6	69.5*	-7.3
Cc1ccc2nc(Cn3cc(C(F)(F)F)cc(Cl)c3=O)cc(=O)n2c1	-1.3	.	3.1
O=C(CN1CCc2ccccc2C1)NCC1CCN(c2ccccc2)C1 (centres undefined)	-12.6	.	-2.2
O=C(c1nn[nH]n1)c1c(O)c2ccccc2n(-c2ccccc2)c1=O	-3.6	.	2.0
SMILES	hcGAS lum	mcGAS inh	NPYLR7 ag
COc1ccc(C(=O)Nc2ccccc2-n2nc(C)nc2C)c(OC)c1	-5.0	-10.4	-0.2
Cc1cc(C=C2Sc3ccccc3N2C)cc(C)[n+]1-c1ccccc1	-2.7	.	75.5*
O=C1c2ccccc2-c2nc3ccccc3nc21	-0.7	.	2.3
CN(Cc1ccccc1)C1=CC2=CC(=C(C#N)C#N)CCC2CC1 (centres undefined)	-2.9	.	117.8*
CCCC[n+]1c(C)cc(C=C2Sc3ccccc3N2CC)cc1C	2.0	.	257.9*
CCN1C(=O)/C(=C/C=C2/Sc3ccccc3N2CC)SC1=Nc1ccccc1C	-2.7	-2.3	-4.2
COc1ccc(-c2ccnc(SCc3csc(Cc4ccc(F)cc4Cl)n3)n2)cc1	-6.8	-7.7	3.8
COCc1c(Br)c(C)nc(OCC(=O)N/N=C\c2ccc(-c3ccc(Cl)c(C(=O)O)c3)o2)c1C#N	-3.9	-4.3	6.0
CC(C)Cn1c(N)c(C(=O)CSc2nccn2C)c(=O)n(C)c1=O	-4.2	-5.5	-3.4
N=C1/C(=C\c2ccc(Br)o2)C(=O)N=C2SC(Cc3cccs3)=NN12	33.3	.	-2.7
O=S(=O)(c1cccs1)N1CCC2(CC1)OCCO2	-6.0	.	-0.8
CC(C)(C)C1CCc2sc(C(=O)NN3C(=O)NC4(CCCCC4)C3=O)cc2C1 (centres undefined)	14.1	.	-0.7
CCCCC(=O)Nc1cc([N+](=O)[O-])ccc1OC	-5.4	.	0.7
CCN(CC)C1=CC2=CC(=C(C#N)C#N)CCC2CC1 (centres undefined)	-0.1	-1.7	614.6*
Cc1cc(C)n2c(=S)[nH]nc2n1	-8.0	.	-6.4
COC(=O)C(Cc1c[nH]c2ccccc12)N=Cc1c(O)n(-c2ccccc2Cl)c(=O)[nH]c1=O (centres undefined)	0.0	.	39.2
Fc1ccccc1C1NCCc2cc3c(cc21)OCCO3 (centres undefined)	-7.7	.	0.2
COc1cc(C=C(C#N)S(=O)(=O)c2ccc(Cl)cc2)cc(Cl)c1O	-1.4	.	117.7*
CN(C)CCCN1c2ccccc2Sc2ccc(C(F)(F)F)cc21	-2.7	-5.5	8.7
CCC(C)[n+]1c(C)cc(C=C2Sc3ccccc3N2C)cc1C (centres undefined)	6.6	.	172.6*
O=C(c1cccs1)N1CCC2(CC1)NC(Cc1ccccc1)C(=O)N2CCc1ccccn1 (centres undefined)	-2.6	.	3.0
CC(=O)c1ccc2c(c1)[C@@H]1C=CC[C@@H]1[C@H](c1cc3c(cc1Br)OCO3)N2	-11.1	-2.1	11.0
CCN(CC)CCNc1ccc(CO)c2sc3ccccc3c(=O)c12	54.4*!	.	-4.2
CCCN=Cc1c(-c2ccccc2)[nH]n(-c2nc3ccccc3s2)c1=O	54.1*	-2.5	1.9
O=C(/C=C/c1ccc(O)cc1)c1ccc(O)cc1O	-9.6	14.1	1.9
SMILES	hcGAS lum	mcGAS inh	NPYLR7 ag
c1ccc(CSc2cc(-c3ccccc3)c3ccccc3n2)cc1	-2.2	.	3.5
O=C(O)CCCN1C(=O)/C(=C\c2ccc(O)cc2)SC1=S	-4.2	-1.3	60.7
COc1ccc(C(=O)Nc2cc(C)nn2-c2nc3c(cnn3-c3ccc(C)cc3)c(=O)[nH]2)cc1	-1.0	-5.4	.
CCCCc1nn2c(N)c(C=C3C=CC(=O)C(OCC)=C3)c(=O)nc2s1	-2.2	.	38.7
CC(C)c1cc(C(C)C)c(S(=O)(=O)N2CCC(c3c[nH]c4ccc(F)cc34)CC2)c(C(C)C)c1	-4.5	-7.7	35.8
N#CC1C(=N)Oc2cc(N)ccc2C1c1ccccc1I (centres undefined)	-2.6	.	25.8
COc1ccc(/C=C\C(=O)Nc2cc(=O)n(C)c(=O)n2C)cc1OC	-11.1	-7.2	10.0
COc1cccc2c1C(=O)c1c(O)c3c(c(O)c1C2=O)C[C@@](O)(C(=O)CO)C[C@@H]3O[C@H]1C[C@H](N)[C@H](O)[C@H](C)O1	58.3*	.	-13.0
CCN1c2ccccc2Sc2cc(C=O)ccc21	-0.5	.	8.0
COCCNC(=O)Cn1nc2c(c1NC(=O)c1ccc(Cl)cc1)CSC2	11.0	6.0	-2.8
O=[N+]([O-])c1ccc(OC2=NS(=O)(=O)c3cc([N+](=O)[O-])ccc32)cc1	-8.2	-5.3	8.8
Nc1nc2nc(Br)[nH]c2c(=O)[nH]1	51.7*	12.2	-3.3
CCOc1nc(Cl)c(C#N)c(-c2ccccc2)c1C#N	44.6*	.	6.4
OC1c2ccccc2-c2c3c(cc4c2C1NCC4)OCO3 (centres undefined)	42.5*	43.8*	12.4
